Measured values as given in PubChem BioAssay AID1159580 (chemical genetic matrix, 2015).
The whole screen tested about 5,500 compounds, of which about 2,000 (36%) were called active. Not shown: some 18% with an inconclusive outcome. The list shows a part of the results. Unmarked numbers belong to inactive results. No stated cut-off is given here; in the data, active means normalized growth mostly below about 0.91 (no sharp cut-off); inconclusive means no clear call, values can overlap the other calls; inactive means mostly above about 0.92.

Assay: chemical genetic growth profiling, strain panel (AID 1159580);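 further: tested at 20 µM; growth read once vehicle control cultures reached saturation at 30 °C; 1 = growth at the plate median or of vehicle wells; lower values mean less growth of the strain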
Conditions: growth OD

CC(=O)OC[C@@]1(O)C[C@@]23CCC4c5ccoc5CC[C@]4(C)C2CC[C@@H]1C3 (some centres not stated)
normalized growth (S. cerevisiae deletion strains, locus YJR075W, strain HOC1, hits give low values): 1.01
normalized growth (S. cerevisiae deletion strains, locus YKL009W, strain mrt4, hits give low values): 0.868 (active)
normalized growth (S. cerevisiae deletion strains, locus YKL068W, hits give low values): 0.969
normalized growth (S. cerevisiae deletion strains, locus YKL085W, strain MDH1 (second series), hits give low values): 0.967
normalized growth (S. cerevisiae deletion strains, locus YKL085W, strain MDH1, hits give low values): 0.967
normalized growth (S. cerevisiae deletion strains, locus YKL160W, strain elf1, hits give low values): 0.978
normalized growth (S. cerevisiae deletion strains, locus YKL190W, strain CNB1, hits give low values): 0.986
normalized growth (S. cerevisiae deletion strains, locus YKR001C, strain vps1, hits give low values): 0.942
normalized growth (S. cerevisiae deletion strains, locus YKR026C, strain gcn3, hits give low values): 1.01
normalized growth (S. cerevisiae deletion strains, locus YKR091W, strain srl3, hits give low values): 1
normalized growth (S. cerevisiae deletion strains, locus YLL001W, strain dnm1, hits give low values): 0.974
normalized growth (S. cerevisiae deletion strains, locus YLL026W, hits give low values): 1.02
normalized growth (S. cerevisiae deletion strains, locus YLL041C, strain sdh2, hits give low values): 1.02
normalized growth (S. cerevisiae deletion strains, locus YLR027C, strain aat2, hits give low values): 1.01
normalized growth (S. cerevisiae deletion strains, locus YLR039C, strain RIC1, hits give low values): 0.661 (active)
normalized growth (S. cerevisiae deletion strains, locus YLR058C, strain SHM2, hits give low values): 0.973
normalized growth (S. cerevisiae deletion strains, locus YLR102C, strain apc9, hits give low values): 0.973
normalized growth (S. cerevisiae deletion strains, locus YLR113W, strain HOG1, hits give low values): 0.901
normalized growth (S. cerevisiae deletion strains, locus YLR221C, strain rsa3, hits give low values): 0.968
normalized growth (S. cerevisiae deletion strains, locus YLR258W, strain gsy2, hits give low values): 0.99
normalized growth (S. cerevisiae deletion strains, locus YLR262C, strain YPT6 (second series), hits give low values): 0.817 (active)
normalized growth (S. cerevisiae deletion strains, locus YLR262C, strain YPT6, hits give low values): 0.624
normalized growth (S. cerevisiae deletion strains, locus YLR268W, strain sec22, hits give low values): 0.987
normalized growth (S. cerevisiae deletion strains, locus YLR320W, strain mms22, hits give low values): 0.945
normalized growth (S. cerevisiae deletion strains, locus YLR330W, strain CHS5, hits give low values): 0.969
normalized growth (S. cerevisiae deletion strains, locus YLR342W, strain FKS1 (second series), hits give low values): 0.775 (active)
normalized growth (S. cerevisiae deletion strains, locus YLR342W, strain FKS1, hits give low values): 1.01
normalized growth (S. cerevisiae deletion strains, locus YLR357W, strain rsc2, hits give low values): 0.963
normalized growth (S. cerevisiae deletion strains, locus YLR370C, strain arc18, hits give low values): 1
normalized growth (S. cerevisiae deletion strains, locus YLR371W, strain rom2, hits give low values): 0.96
normalized growth (S. cerevisiae deletion strains, locus YLR384C, strain iki3, hits give low values): 1.03
normalized growth (S. cerevisiae deletion strains, locus YLR418C, strain cdc73, hits give low values): 0.983
normalized growth (S. cerevisiae deletion strains, locus YML016C, strain PPZ1, hits give low values): 0.978
normalized growth (S. cerevisiae deletion strains, locus YML032C, strain rad52, hits give low values): 0.884 (active)
normalized growth (S. cerevisiae deletion strains, locus YML120C, strain ndi1, hits give low values): 1.01
normalized growth (S. cerevisiae deletion strains, locus YML124C, strain tub3, hits give low values): 0.98
normalized growth (S. cerevisiae deletion strains, locus YMR058W, strain fet3, hits give low values): 0.952
normalized growth (S. cerevisiae deletion strains, locus YMR078C, strain ctf18, hits give low values): 0.965
normalized growth (S. cerevisiae deletion strains, locus YMR125W, strain sto1, hits give low values): 0.988
normalized growth (S. cerevisiae deletion strains, locus YMR129W, hits give low values): 1.02
normalized growth (S. cerevisiae deletion strains, locus YMR205C, strain PFK2, hits give low values): 0.981
normalized growth (S. cerevisiae deletion strains, locus YMR223W, strain ubp8, hits give low values): 0.905
normalized growth (S. cerevisiae deletion strains, locus YMR231W, strain pep5, hits give low values): 1.01
normalized growth (S. cerevisiae deletion strains, locus YMR263W, strain SAP30, hits give low values): 0.985
normalized growth (S. cerevisiae deletion strains, locus YMR307W, strain GAS1, hits give low values): 0.779
normalized growth (S. cerevisiae deletion strains, locus YNL067W, strain RPL9B, hits give low values): 0.963
normalized growth (S. cerevisiae deletion strains, locus YNL071W, strain lat1, hits give low values): 0.964
normalized growth (S. cerevisiae deletion strains, locus YNL128W, strain TEP1, hits give low values): 0.997
normalized growth (S. cerevisiae deletion strains, locus YNL153C, strain GIM3, hits give low values): 0.992
normalized growth (S. cerevisiae deletion strains, locus YNL183C, strain NPR1, hits give low values): 0.877
normalized growth (S. cerevisiae deletion strains, locus YNL209W, strain ssb2, hits give low values): 1.02
normalized growth (S. cerevisiae deletion strains, locus YNL233W, strain BNI4, hits give low values): 0.947
normalized growth (S. cerevisiae deletion strains, locus YNL248C, strain rpa49, hits give low values): 0.96
normalized growth (S. cerevisiae deletion strains, locus YNL250W, strain rad50, hits give low values): 0.976
normalized growth (S. cerevisiae deletion strains, locus YNL271C, strain bni1, hits give low values): 0.975
normalized growth (S. cerevisiae deletion strains, locus YNL298W, strain CLA4, hits give low values): 0.891 (active)
normalized growth (S. cerevisiae deletion strains, locus YNL307C, strain MCK1, hits give low values): 0.778 (active)
normalized growth (S. cerevisiae deletion strains, locus YNL322C, strain KRE1 (second series), hits give low values): 1.03
normalized growth (S. cerevisiae deletion strains, locus YNL322C, strain KRE1, hits give low values): 0.997
normalized growth (S. cerevisiae deletion strains, locus YNR049C, strain mso1, hits give low values): 1.01
normalized growth (S. cerevisiae deletion strains, locus YNR052C, strain pop2, hits give low values): 0.938
normalized growth (S. cerevisiae deletion strains, locus YOL006C, strain TOP1, hits give low values): 1.11
normalized growth (S. cerevisiae deletion strains, locus YOL012C, strain htz1): 1.41
normalized growth (S. cerevisiae deletion strains, locus YOL147C, strain pex11, hits give low values): 0.971
normalized growth (S. cerevisiae deletion strains, locus YOR001W, strain rrp6, hits give low values): 0.985
normalized growth (S. cerevisiae deletion strains, locus YOR061W, strain CKA2, hits give low values): 0.952
normalized growth (S. cerevisiae deletion strains, locus YOR069W, strain VPS5, hits give low values): 0.981
normalized growth (S. cerevisiae deletion strains, locus YOR070C, strain gyp1, hits give low values): 1.01
normalized growth (S. cerevisiae deletion strains, locus YOR080W, strain dia2, hits give low values): 1.02
normalized growth (S. cerevisiae deletion strains, locus YOR083W, strain WHI5, hits give low values): 0.978
normalized growth (S. cerevisiae deletion strains, locus YOR106W, strain vam3, hits give low values): 0.998
normalized growth (S. cerevisiae deletion strains, locus YOR136W, strain idh2, hits give low values): 0.95
normalized growth (S. cerevisiae deletion strains, locus YOR144C, strain elg1, hits give low values): 0.97
normalized growth (S. cerevisiae deletion strains, locus YOR184W, strain ser1, hits give low values): 0.69 (active)
normalized growth (S. cerevisiae deletion strains, locus YOR231W, strain MKK1, hits give low values): 0.872
normalized growth (S. cerevisiae deletion strains, locus YOR265W, strain rbl2, hits give low values): 1.01
normalized growth (S. cerevisiae deletion strains, locus YOR270C, strain vph1, hits give low values): 1.21
normalized growth (S. cerevisiae deletion strains, locus YOR290C, strain snf2, hits give low values): 0.927
normalized growth (S. cerevisiae deletion strains, locus YOR316C, strain cot1, hits give low values): 0.966
normalized growth (S. cerevisiae deletion strains, locus YPL051W, strain arl3, hits give low values): 0.967
normalized growth (S. cerevisiae deletion strains, locus YPL055C, strain LGE1, hits give low values): 0.954
normalized growth (S. cerevisiae deletion strains, locus YPL078C, strain atp4, hits give low values): 0.931
normalized growth (S. cerevisiae deletion strains, locus YPL106C, strain sse1, hits give low values): 0.99
normalized growth (S. cerevisiae deletion strains, locus YPL240C, strain hsp82, hits give low values): 1.01
normalized growth (S. cerevisiae deletion strains, locus YPL241C, strain CIN2, hits give low values): 0.978
normalized growth (S. cerevisiae deletion strains, locus YPL256C, strain CLN2, hits give low values): 0.927
normalized growth (S. cerevisiae deletion strains, locus YPR119W, strain clb2, hits give low values): 0.967
normalized growth (S. cerevisiae deletion strains, locus YPR141C, strain kar3, hits give low values): 0.989
normalized growth (S. cerevisiae deletion strains, locus YPR163C, strain tif3, hits give low values): 0.962
normalized growth (S. cerevisiae deletion strains, locus YPR167C, strain met16, hits give low values): 0.978
normalized growth (S. cerevisiae deletion strains, strain wtn01, hits give low values): 0.948
normalized growth (S. cerevisiae strains, strain wild type, hits give low values): 0.964
